Source: PubChem BioAssay AID504500 (NMMLSC, 2011)
Potency and affinity values are given separately. Values without a mark were called inactive.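 Rule for the calls: active = compounds whose curve fit is tight, with span above 25% and half-effect concentration below 10 µM; inactive = the rest.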

Target: Beta-adrenergic receptor kinase 1 (Homo sapiens) (UniProt P25098)
Test: aptamer displacement from bead-bound GRK2 – biochemical, cherry pick 1, bead flow cytometry, dose response (AID 504500)
Details: bead-bound biotinylated GRK2, FAM-aptamer displacement; series mostly up to 33 µM; inhibition of aptamer binding: at the top concentration

Chain of Beta-adrenergic receptor kinase 1 (Homo sapiens) (P25098 whole entry, looked up): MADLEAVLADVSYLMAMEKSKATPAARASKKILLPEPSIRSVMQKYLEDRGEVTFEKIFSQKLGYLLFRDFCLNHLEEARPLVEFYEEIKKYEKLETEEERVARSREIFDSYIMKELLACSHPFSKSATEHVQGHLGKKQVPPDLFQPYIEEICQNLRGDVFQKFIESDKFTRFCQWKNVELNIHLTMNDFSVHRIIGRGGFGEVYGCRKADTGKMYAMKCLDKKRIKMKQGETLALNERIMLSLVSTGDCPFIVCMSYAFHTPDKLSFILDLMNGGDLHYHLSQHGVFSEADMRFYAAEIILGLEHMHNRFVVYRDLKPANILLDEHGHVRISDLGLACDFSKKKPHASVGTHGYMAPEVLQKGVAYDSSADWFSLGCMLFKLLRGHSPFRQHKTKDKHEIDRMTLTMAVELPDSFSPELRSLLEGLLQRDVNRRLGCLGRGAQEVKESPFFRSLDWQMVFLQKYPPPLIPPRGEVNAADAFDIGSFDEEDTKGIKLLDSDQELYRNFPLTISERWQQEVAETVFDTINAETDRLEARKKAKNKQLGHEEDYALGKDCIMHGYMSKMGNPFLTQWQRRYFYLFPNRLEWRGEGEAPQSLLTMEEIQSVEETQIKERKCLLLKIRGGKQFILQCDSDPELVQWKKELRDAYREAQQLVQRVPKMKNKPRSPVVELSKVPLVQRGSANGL

Compound | inhibition of aptamer binding
O=C1NC(=O)N(c2ccc3c(c2)OCO3)C(=O)/C1=C\c1ccc(-c2ccccc2C(=O)O)o1 | -4.21%
Cn1ncnc2c(=O)n(C)c(=O)nc1-2 | 6.02%
Cc1nc2c(=O)n(C)c(=O)nc-2n(C)n1 | 2.89%
CC[n+]1c(/C=C/N(C)c2ccccc2)sc2ccc(Cl)cc21 | 69.3%
